Assay results: PubChem BioAssay (NCATS)
Records with an inconclusive call do not appear. The source made the active and inactive calls. Calls follow the shape of the dose curve; as a rule, active = well fitted inhibition curve with a large enough effect; inconclusive = small, poorly fitted or top-dose-only effect; inactive = flat fitted curve, though single readings scatter.

Test system: Zika virus NS2B-NS3 protease
Experiment: Primary screen GU AMC qHTS for Zika virus inhibitors (AID 1347154); also: nearly all actives have a fitted effect of over 70% in size;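 as to activity change, negative = inhibition: 0% = no-inhibitor control and -100% = no-enzyme control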
Conditions: Zika NS2B-NS3 unlinked protease, AMC fluorogenic substrate; series mostly up to 54.1 µM; activity change, negative = inhibition: at the top concentration
How it was run: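 Unlinked Zika NS2B hydrophilic domain–NS3 protease complex at 25 nM in 10 mM Tris-HCl pH 8.0, 0.01% Tween 20, with an AMC peptide substrate. Fluorescence change (340/450 nm) over 15 min at room temperature, normalized to controls, fitted to 4-parameter Hill.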
Potency is read from the fitted curve at half-maximal effect.

Structure (SMILES) | activity change, negative = inhibition | Potency
CN(C)C(=S)SC(=S)N(C)C | -5.03% (inactive) | –
C[C@H]1C[C@H]2[C@@H]3CCC4=CC(=O)C=C[C@]4(C)[C@@]3(Cl)[C@@H](O)C[C@]2(C)[C@@]1(O)C(=O)CO | -18.9% (inactive) | –
CC(C)(C(=O)c1cccnc1)c1cccnc1 | -0.652% (inactive) | –
CCOc1ccc2nc3cc(N)ccc3c(N)c2c1 | – | 31.6 µM (active)
C[C@@H]1C[C@H]2[C@@H]3C[C@H](F)C4=CC(=O)C(Cl)=C[C@]4(C)[C@@]3(F)[C@@H](O)C[C@]2(C)[C@@]1(O)C(=O)CO | -0.0967% (inactive) | –
O=C(COc1ccc(Cl)cc1)N1CCN(Cc2ccc3c(c2)OCO3)CC1 | 5.99% (inactive) | –
CCN(CCCc1ccccc1)CCCc1ccccc1 | -3.73% (inactive) | –
CC(=O)N(O)CCCCCNC(=O)CCC(=O)N(O)CCCCCNC(=O)CCC(=O)N(O)CCCCCN | -7.29% (inactive) | –
COc1c2occc2c(OC)c2c(=O)cc(C)oc12 | -5.18% (inactive) | –
CCCCN1CCCC1C(=O)Nc1c(C)cc(C)cc1C (configuration not stated) | -2.77% (inactive) | –
Oc1ccc(Cl)c2cccnc12 | -2.48% (inactive) | –
COc1cccc2c1C(=O)c1c(O)c3c(c(O)c1C2=O)C[C@@](O)(C(=O)CO)C[C@@H]3O[C@H]1C[C@H](N)[C@H](O)[C@H](C)O1 | -4.23% (inactive) | –
CC(C)N=C(N)/N=C(\N)Nc1ccc(Cl)cc1 | 5.95% (inactive) | –
CCCOC(C(=O)OC1CCN(C)CC1)(c1ccccc1)c1ccccc1 | 2.43% (inactive) | –
CCCC(=O)O[C@]1(C(=O)CO)CC[C@H]2[C@@H]3CCC4=CC(=O)CC[C@]4(C)[C@H]3[C@@H](O)C[C@@]21C | -0.591% (inactive) | –
CC(=O)N/N=C/c1ccc([N+](=O)[O-])o1 | 0.683% (inactive) | –
C[C@]12CCC(=O)C=C1CC[C@H]1[C@@H]3CC[C@](O)(C(=O)CO)[C@@]3(C)C[C@H](O)[C@@]12F | -4.51% (inactive) | –
CC1(C)O[C@@H]2C[C@H]3[C@@H]4C[C@H](F)C5=CC(=O)C=C[C@]5(C)[C@H]4[C@@H](O)C[C@]3(C)[C@]2(C(=O)CO)O1 | -1.9% (inactive) | –
CN=C(NC#N)NCCSCc1csc(N=C(N)N)n1 | – | inactive
c1ccc(CNCCNCc2ccccc2)cc1 | -3.77% (inactive) | –
CC1(C)O[C@@H]2C[C@H]3[C@@H]4C[C@H](F)C5=CC(=O)CC[C@]5(C)[C@H]4[C@@H](O)C[C@]3(C)[C@]2(C(=O)CO)O1 | -8.1% (inactive) | –
CNCC[C@@H](Oc1ccccc1C)c1ccccc1 | – | inactive
